MEKK3 PB1 HTS – modulators of MEKK3-MEK5 PB1 binding, primary screen, biochemical, wildtype MEKK3, multiplex bead flow cytometry, Alexa488-MEK5. 1.4% of 290,000 active. binding response (% of control), % at 10 µM. bead-based flow cytometry, Alexa488-MEK5 binding to MEKK3; actives lie on both sides; 0 = blocked by unlabeled MEK5, 100 = vehicle. AID 1529, 2009;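 active = binding response more than 3 SD above or below the average of its plate-row segment, actives on both sides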;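 note: Alexa488 bead fluorescence after subtracting the streptavidin-only scavenger bead signal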
Target sequence (Q99759 whole entry, looked up): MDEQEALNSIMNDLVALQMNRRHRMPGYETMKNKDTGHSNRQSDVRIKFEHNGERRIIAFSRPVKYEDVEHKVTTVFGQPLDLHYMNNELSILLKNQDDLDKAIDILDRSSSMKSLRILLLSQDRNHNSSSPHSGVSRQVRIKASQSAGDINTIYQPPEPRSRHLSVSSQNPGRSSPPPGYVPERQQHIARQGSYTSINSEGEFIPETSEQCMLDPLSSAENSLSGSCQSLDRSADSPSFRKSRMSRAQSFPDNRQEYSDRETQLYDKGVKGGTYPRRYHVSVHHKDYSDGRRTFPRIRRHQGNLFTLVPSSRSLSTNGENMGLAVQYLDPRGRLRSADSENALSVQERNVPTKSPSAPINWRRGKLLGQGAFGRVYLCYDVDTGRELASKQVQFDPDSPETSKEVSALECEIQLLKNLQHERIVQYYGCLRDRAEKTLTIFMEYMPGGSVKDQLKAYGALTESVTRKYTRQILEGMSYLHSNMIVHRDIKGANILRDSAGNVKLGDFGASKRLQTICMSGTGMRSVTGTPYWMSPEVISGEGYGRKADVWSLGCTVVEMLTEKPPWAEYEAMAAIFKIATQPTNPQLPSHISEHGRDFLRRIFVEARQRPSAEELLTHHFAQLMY
MEKK2 mut-MEK5 – MEK5 binding signal on mutant MEKK2 PB1, primary screen, biochemical, multiplex bead flow cytometry, Alexa488-MEK5. Alexa488-MEK5 binding to MEKK2 mutant. percent response, % at 10 µM. 0.35% of 290,000 active; in the data active = percent response above about 24%, passing the limit was not always enough
MEKK2wt PB1 HTS – modulators of MEK5 binding to wildtype MEKK2, primary screen, biochemical, multiplex bead flow cytometry, Alexa488-MEK5; binding response (% of control), % at 10 µM; 1.1% of 290,000 active; AID 1531, 2009; Alexa488-MEK5 binding to MEKK2 WT; actives lie on both sides; in the data active = binding response below about 67% or above about 130%
ABCB6 inh 2 – ABCB6 transporter inhibitors, primary screen, K562-ABCB6 cells, flow cytometry, MLPCN library; ATP-binding cassette sub-family B member 6 (Homo sapiens), Q9NP58; K562-ABCB6 porphyrin accumulation, 1 h; active compounds read low; fluorescence ratio to DMSO, % at 10 µM; 0.19% of 360,000 active; AID 602162, 2011;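 active = fluorescence ratio to DMSO below 75%, the collection mean minus 3 SD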;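 note: signal is porphyrin accumulated inside mitochondria; lower ratio means ABCB6 inhibition with less porphyrin fluorescence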
CRFR2-BP ag – agonists of CRF-BP/CRF-R2 complex, primary screen, cell-based, HEK293, calcium dye fluorescence, uHTS. calcium dye fluorescence (FLIPR); percent of saturating CRF peptide response. activation, % at 13.2 µM. 0.46% of 350,000 active;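 active = activation of at least 50%, plus an integration ratio under a set limit after plate pattern correction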
CRFR2-BP antag – antagonists of CRF-BP/CRF-R2 complex, primary screen, cell-based, HEK293, calcium dye fluorescence, uHTS | 0.59% of 350,000 active | inhibition, % at 11.8 µM | CRF-induced calcium fluorescence | AID 588475, 2011;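 active = inhibition of the ligand-induced calcium signal above about 50% at the single tested concentration, limit read from the data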
Large screens that a line does not name were inactive; [ ] = another dose, or the depositor's remark. Only some compounds are listed: those with a hit (about 2.9% of all), similar ones and a draw of the others.

COc1cccc(-c2c(C(=O)O)cc(O)c3ccc(OC)cc23)c1	none (no result: MEKK3 PB1 HTS, MEKK2 mut-MEK5, MEKK2wt PB1 HTS)
C=CCn1cc(CN2CCC(C(=O)Nc3cccc(-c4cccc(F)c4)c3)CC2)c(C)n1	MEKK2wt PB1 HTS 135
Nc1nonc1-n1nnc(C(=O)N/N=C/c2ccccc2)c1CSc1ccc(Cl)cc1	CRFR2-BP ag 110
CCN1C[C@@H]2[C@@H]3C(=O)N(Cc4ccccc4)C(=O)[C@@H]3[C@](C)(C(=O)OC)N2C1=NC	none (no result: MEKK3 PB1 HTS, MEKK2 mut-MEK5, MEKK2wt PB1 HTS)
COc1ccc(C(C)=O)cc1CC(=O)Nc1ccccc1-c1ccccc1	none
Cc1ccc(C(=O)N/C(=C/c2ccc(-c3ccc([N+](=O)[O-])cc3)o2)C(=O)NCCCN(C)C)cc1	CRFR2-BP ag 52 (no result: MEKK3 PB1 HTS, MEKK2 mut-MEK5, MEKK2wt PB1 HTS)
CNc1c(N)c(=O)oc2ccccc12	none
COc1cccc(CN2CC(C(=O)NC3CCC(O)CC3)CCC2=O)c1 (stereo not drawn)	none
COc1ccc(N(CC(=O)Nc2ccc(C(N)=O)cc2)S(=O)(=O)c2ccc(C)c([N+](=O)[O-])c2)cc1	MEKK2wt PB1 HTS -7.0
COc1cc2oc3ccccc3c2cc1N(CC(=O)N1CCCCC1)S(=O)(=O)c1ccc(C)cc1	CRFR2-BP ag 89
Cc1nnc(NC(=O)C2CCCN(c3ncccn3)C2)s1 (stereo not drawn)	CRFR2-BP antag 56
Cc1cccc(Cc2c(C)nc3c(C(=O)N4CCN(Cc5ccc6c(c5)OCO6)CC4)cnn3c2C)c1	none
O=C(NCCO)c1nc(C(=O)c2ccc(Cl)cc2)c2ccccc2n1	CRFR2-BP antag 71.1 (no result: MEKK3 PB1 HTS, MEKK2 mut-MEK5, MEKK2wt PB1 HTS)
CCC1CCCCN1CCCNC(=O)c1ccc2c(c1)NC(=O)CS2 (stereo not drawn)	none
O=c1c2cc(Br)ccc2nc(-c2ccc(Cl)cc2)n1O	CRFR2-BP ag 73
CC(C)c1nnc(NC(=O)C2CCCN2C(=O)Nc2cccc(Cl)c2)s1 (stereo not drawn)	none
CCOC(=O)N1CCN(CC(O)c2ccc3cc[nH]c3c2)CC1 (stereo not drawn)	CRFR2-BP ag 58
CCCCOC(=O)Oc1ccc2c(=O)c(Oc3cccc(C)c3)coc2c1	CRFR2-BP antag 56.4
O=C(Cn1ncc2c([nH]c3ccccc32)c1=O)Nc1ccc(CN2CCCCC2)cc1	MEKK2 mut-MEK5 25, MEKK2wt PB1 HTS 147
COc1cccc(N2CCN(c3nc(-c4ccccc4C)cc(=O)[nH]3)CC2)c1	none
CSC1=NCCN1C(=O)Cc1ccc(Cl)cc1	CRFR2-BP antag 50
COc1cc(/C=C/C(=O)Nc2ccc(N3CCCCC3)c(S(=O)(=O)Nc3ccccc3Cl)c2)cc(OC)c1OC	MEKK2wt PB1 HTS 32
CS(=O)(=O)Nc1cccc(C2=NN(S(=O)(=O)c3ccc(F)cc3)C(c3cccs3)C2)c1 (stereo not drawn)	MEKK2wt PB1 HTS 7.0
Cc1ccc(S(=O)(=O)NCC(=O)OCC(=O)N2CCN(C(=O)c3ccco3)CC2)cc1C	none (no result: MEKK3 PB1 HTS, MEKK2 mut-MEK5, MEKK2wt PB1 HTS)
COc1ccc(NC(=O)c2c(F)cccc2F)cc1S(=O)(=O)Nc1ccc(Br)cc1	CRFR2-BP antag 63
O=C(NCc1ccccc1Br)c1cccc2c1C(=O)c1ccc(N3CCC(Cc4ccccc4)CC3)cc1S2(=O)=O	CRFR2-BP ag 61 (no result: MEKK3 PB1 HTS, MEKK2 mut-MEK5, MEKK2wt PB1 HTS)
CSc1nc(C)c(C(=O)C[n+]2ccccc2C)cc1C#N	CRFR2-BP antag 72
CN1c2ccccc2C(O)=C(C(=S)Nc2ccc(Cl)cc2)S1(=O)=O	CRFR2-BP antag 59
CCc1ccc(S(=O)(=O)Nc2nnc(N)s2)cc1	none
O=c1[nH]ncc(N/N=C\c2cccnc2)c1Cl	none
O=[N+]([O-])c1cccc(S(=O)(=O)Nc2nc3ccccc3nc2Nc2cccc(S(=O)(=O)N3CCCCC3)c2)c1	CRFR2-BP antag 90
O=C(NCc1cn2ccccc2n1)C1CCC(=O)N(Cc2ccccc2F)C1 (stereo not drawn)	CRFR2-BP antag 61
COc1ccc2nc(NCc3ccc(OC)c(OC)c3OC)sc2c1	none (no result: MEKK3 PB1 HTS, MEKK2 mut-MEK5, MEKK2wt PB1 HTS)
CCCN1C(=O)/C(=C/c2ccc(N3CCCC3)c(C)c2)NC1=S	CRFR2-BP ag 346
CCCCCCc1cc2cc(C(=O)NC)c(=N)oc2cc1O	CRFR2-BP ag 286
COc1ccc(N2CCN(C(=O)CCS(=O)(=O)c3ccc4c(c3)NC(=O)CO4)CC2)cc1	CRFR2-BP antag 56
O=C(NCC1CCCO1)c1cccc2c1C(=O)c1ccc(N3CCC(Cc4ccccc4)CC3)cc1S2(=O)=O (stereo not drawn)	CRFR2-BP ag 83 (no result: MEKK3 PB1 HTS, MEKK2 mut-MEK5, MEKK2wt PB1 HTS)
O=C(Nc1cccc(Cl)c1N1CCOCC1)c1cccs1	none
CCCCNc1nc(CC)c2c(c1C#N)CCCC2	CRFR2-BP antag 61
CC(C)Cc1ccc(C(C)C(=O)Nc2ccc(O)cc2)cc1 (stereo not drawn)	CRFR2-BP ag 78.1
O=C(CCNC(=O)c1ccccc1)N=Nc1c(O)[nH]c2ccccc12	MEKK2 mut-MEK5 94 (no result: ABCB6 inh 2, CRFR2-BP ag, CRFR2-BP antag)
CCOc1ccc(/C=C2\CCCc3c2nc2ccccc2c3C(=O)O)cc1OC	none (no result: CRFR2-BP ag, CRFR2-BP antag)
O=c1ccc2c(-c3ccccc3)c3ccc(O)cc3oc-2c1	CRFR2-BP ag 178
CCn1c(O)c(N=NC(=O)CNc2ccc(C)cc2)c2ccccc21	none
COc1ccc(CCNC(=O)c2c[nH]c3ccccc3c2=O)cc1OC	none
CCc1ccc(C(=O)NNC(=O)CN2C(=O)NC(CC)(c3ccccc3)C2=O)cc1 (stereo not drawn)	none (no result: MEKK3 PB1 HTS, MEKK2 mut-MEK5, MEKK2wt PB1 HTS)
Cc1ccc(-c2nc3c(Cl)cc(Cl)cc3c(=O)n2O)cc1	CRFR2-BP ag 66
Cc1ccnc(NC(=O)c2ccc(Cl)s2)c1	none
COc1ccc(C(=O)Nc2c(N)nc[nH]c2=O)cc1	none (no result: MEKK3 PB1 HTS, MEKK2 mut-MEK5, MEKK2wt PB1 HTS)
Nc1ccc(S(=O)(=O)Nc2nccc(/C=C/c3ccc(Cl)cc3Cl)n2)cc1	none
COCCCN1C(=O)c2ccc(C(=O)OCC(=O)N(CCC#N)c3cc(C)cc(C)c3)cc2C1=O	none (no result: MEKK3 PB1 HTS, MEKK2 mut-MEK5, MEKK2wt PB1 HTS)
CC(C)CN(C(=O)COC(=O)CCCc1c[nH]c2ccccc12)c1c(N)n(Cc2ccccc2)c(=O)[nH]c1=O	none
CCCNC(=O)C(=O)NCc1ccccn1	none
CCCCn1c(SCc2c(C)noc2C)nc2cc(S(N)(=O)=O)ccc21	CRFR2-BP antag 54
N#C/C(=C/c1ccc(-c2ccc([N+](=O)[O-])cc2)o1)c1nnc(N2CCOCC2)n1-c1ccccc1	CRFR2-BP ag 176 (no result: MEKK3 PB1 HTS, MEKK2 mut-MEK5, MEKK2wt PB1 HTS)
Cc1cccc(N2C(=O)C(O)=C(C(=O)c3cccs3)C2c2ccc(C(C)C)cc2)n1 (stereo not drawn)	CRFR2-BP ag 62
COC(=O)CC1=C(C(=O)OC)C(c2cccs2)C(C#N)=C(N)O1 (stereo not drawn)	none
